We go through 38 compounds from PubChem BioAssay AID493194 (Broad Institute, 2011).

Entries with a potency or affinity are not part of this list. Records with an inconclusive call do not appear. Activity calls are given as the source filed them.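 The calls were made as follows: active = a valid curve of falling signal whose half-effect concentration is at most ten times the top tested dose; inconclusive = flat curve at 30 to 70% inhibition, or poor fit; inactive = signal rise, flat within 30%, or potency beyond limit.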

The target of the assay is Scavenger receptor class B member 1 (Mus musculus) (UniProt Q61009). The experiment in a line: mouse SR-BI DiI-HDL uptake blockers – ldlA[mSR-BI] cells, fluorescence, cherry pick, dose response (AID 493194).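 Also: CHO cells lacking LDL receptor and overexpressing mouse SR-BI; cellular uptake of fluorescently labeled HDL measured as cell fluorescence.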 As to conditions: CHO ldlA[mSR-BI] DiI-HDL uptake fluorescence, 3 h; series mostly up to 35 µM.
Scavenger receptor class B member 1 (Mus musculus), sequence (Q61009 whole entry, looked up): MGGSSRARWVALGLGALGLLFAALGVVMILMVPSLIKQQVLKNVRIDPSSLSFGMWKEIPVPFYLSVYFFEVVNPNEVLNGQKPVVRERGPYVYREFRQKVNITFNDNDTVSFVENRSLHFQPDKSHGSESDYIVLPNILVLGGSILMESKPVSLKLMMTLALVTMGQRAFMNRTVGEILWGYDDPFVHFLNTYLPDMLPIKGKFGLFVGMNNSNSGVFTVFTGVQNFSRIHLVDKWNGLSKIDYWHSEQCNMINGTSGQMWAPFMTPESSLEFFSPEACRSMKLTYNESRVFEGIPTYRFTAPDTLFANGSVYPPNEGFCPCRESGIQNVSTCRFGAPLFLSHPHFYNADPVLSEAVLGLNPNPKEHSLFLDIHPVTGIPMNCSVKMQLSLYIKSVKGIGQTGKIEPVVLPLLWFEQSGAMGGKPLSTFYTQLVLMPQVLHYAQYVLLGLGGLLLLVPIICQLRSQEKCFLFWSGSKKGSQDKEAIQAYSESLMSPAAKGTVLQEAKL
For `COc1cccc(-c2csc(N3CCN(C(=S)Nc4cccc(Cl)c4)CC3)n2)c1`, the result was inactive.

On to `COCCN(C(=O)COC(=O)c1ccccc1Nc1ccccc1)c1c(N)n(Cc2ccccc2)c(=O)[nH]c1=O`, for which the outcome was inactive.

For the compound `c1ccc(COn2c(-c3ccccc3)nc3c2CCc2nonc2-3)cc1`, the result was inactive.

As for `CC1CCCCC1NC(=O)c1nn(C)c2c1CS(=O)(=O)c1ccccc1-2` (stereo not drawn), the compound was classed as inactive.

In the case of `CCOC(=O)N1CCC(NC(=O)c2ccc3c(c2)N(Cc2ccc(F)cc2)CCS3)CC1`, the call was inactive.

For the compound `COc1ccc(C2/C=C\CN(S(=O)(=O)c3ccc(-c4ccccc4)cc3)CC(=O)N2Cc2ccc(F)cc2)cc1` (stereo not drawn), the result was inactive.

On to `CC[C@]12c3[nH]c4cc(-c5ccco5)ccc4c3CCN1C(=O)[C@@H](CC(=O)NCc1ccc(OC)c(OC)c1)C[C@@H]2C(=O)N1CCN(C(=O)c2ccco2)CC1`, for which the result was inactive.

Take `CN(C)S(=O)(=O)N1CCN(C(=O)N(c2ccccc2)c2ccccc2)CC1`: the outcome was inactive.

Consider `CCOC(=O)CSc1c(-c2ccc(Cl)cc2)[nH]c2ccccc12`, for which the compound was classed as inactive.

As for `COC(=O)c1c(C)[nH]c(C(=O)C(C)OC(=O)C2CC(=O)N(c3ccc(C)cc3)C2)c1C` (stereo not drawn), the compound was called inactive.

Turning to `O=C(NNc1c(F)c(F)cc(F)c1F)C1CCN(S(=O)(=O)c2ccccc2F)CC1`, the compound was called inactive.

For `CC(C)CN(C(=O)COC(=O)C12CC3CC(CC(O)(C3)C1)C2)C1CCS(=O)(=O)C1` (stereo not drawn), the outcome was inactive.

With `COc1cc(/C=C/C(=O)OCC(=O)c2ccc[nH]2)cc(OC)c1OC`, the compound was called inactive.

Regarding `COc1ccc(N2CCN(C(=O)c3cc(=O)[nH]c4ccccc34)CC2)cc1`, the compound was called inactive.

As to `COc1ccc(OC)c(NC(=O)CCC(=O)N(Cc2ccc(OC)c(OC)c2)c2nccs2)c1`, the outcome was inactive.

`Cc1c(C(=O)OCC2CCCO2)[nH]c2c1C(=O)CC(c1ccco1)C2` (stereo not drawn): the result was inactive.

Turning to `CCOc1ccccc1NC(=O)N1C2CCCC1CC(NC(=O)C1CC1)C2` (stereo not drawn), the outcome was inactive.

Turning to `CCCC(=O)N1c2ccc(-c3csc(N)n3)cc2CC1C` (stereo not drawn), the outcome was inactive.

As to `O=C(Nc1cccc(S(=O)(=O)N2CCOCC2)c1)C1CCN(S(=O)(=O)c2ccccc2)CC1`, the outcome was inactive.

Take `CCSCC1COC(c2cccn2Cc2ccc(C)cc2)=N1` (stereo not drawn): the compound was classed as inactive.

`COCCCNc1nc2c(-c3cccc(C)c3)nnn2c2ccccc12`: the outcome was inactive.

For `O=C(CCCC(=O)N(CC(=O)NC1CCCC1)C1CCCC1)Nc1ccccn1`, the result was inactive.

With `CCOC(=O)C1CCCN(S(=O)(=O)NC[C@H]2O[C@@H](n3cnc4c(N)ncnc43)[C@H](O)[C@@H]2O)C1` (stereo partly drawn), the result was inactive.

In the case of `CNc1cnn(-c2ccc(C)cc2)c(=O)c1Sc1ccc(C)cc1`, the result was inactive.

As for `Cc1ccc(-c2sc(-c3ccccc3)nc2CC(=O)Nc2ccccc2F)cc1`, the result was inactive.

For `COc1ccc(N(CC(=O)NC2CCCC2)C(=O)Cn2nnc(-c3ccc(C)cc3)n2)cc1`, the outcome was inactive.

Regarding `CCOc1ccccc1NC(=O)C(CC(C)C)NC(=O)C1CCC(C)CC1` (stereo not drawn), the result was inactive.

As for `COc1ccc2c(c1)OC[C@H]1[C@H]2N2C(=O)c3cc(Cl)ccc3NC(=O)[C@@]2(C)[C@H]1c1ccccc1`, the compound was classed as inactive.

With `CCCOc1ccc(C(=O)Nc2ccc(S(=O)(=O)N3C[C@@H]4C[C@@H](C3)c3cccc(=O)n3C4)cc2)cc1`, the result was inactive.

As for `COC(=O)c1cc2c(ccn2-c2ccc(F)cc2)n1Cc1ccc(C#N)cc1`, the compound was called inactive.

Consider `CNc1sc(C(=O)c2cccs2)c(N)c1-c1nc2ccccc2s1`, for which the call was inactive.

For `Cc1ccc(Sc2nc(-c3ccccc3)nnc2C(F)(F)F)cc1`, the call was inactive.

For `CC(C)CN(CC(C)C)C(=O)COn1nnc2ccc(S(=O)(=O)N3CCOCC3)cc21`, the compound was called inactive.

Regarding `CC(=O)Nc1cc(NC(C)=O)cc(C(=O)OCC(=O)N(c2ccccc2)C2CCS(=O)(=O)C2)c1` (stereo not drawn), the compound was called inactive.

For `CCCCC(c1nnnn1CC1CCCO1)N1CCN(c2cc(Cl)ccc2C)CC1` (stereo not drawn), the compound was classed as inactive.

Take `O=C(NC1CC2CCCC(C1)N2C(=O)N1CCCCC1)C1CCCCC1` (stereo not drawn): the compound was called inactive.

Turning to `C/C=C/COC(=O)c1[nH]c2c(c1C)C(=O)CC(c1ccco1)C2` (stereo not drawn), the compound was classed as inactive.

`COc1cccc(-c2csc(N3CCN(CC(=O)NNC(=O)c4ccc(Br)cc4)CC3)n2)c1`: the call was inactive.
